According to PubChem BioAssay (NCI):
Values joined by “and” are separate entries in the source; they are usually repeats but may differ in a detail not shown here. Equal values may be shown once. This is part of a sample that, as a whole, favours compounds with a hit. Of some 83,000 tested, about 20% had one in any assay.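 48-hour exposure, single concentration, 96-well plates; percent growth endpoint where 0 means no net growth. Active: below 10.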 Active and inactive are the calls of the source.

What was measured:
Test in all cases: NCI-60 one-dose screen, 48 h (100 = growth as untreated, 0 = no growth, -100 = all killed)
Settings in all cases: 10 µM unless noted
NCI-H23 lung = test system: NCI-H23 lung
NCI-H226 lung = test system: NCI-H226 lung
NCI-H322M lung = test system: NCI-H322M lung
HOP-62 NSCLC = test system: HOP-62 NSCLC
NCI-H460 lung = test system: NCI-H460 lung
HOP-92 NSCLC = test system: HOP-92 NSCLC
NCI-H522 lung = test system: NCI-H522 lung
A549/ATCC NSCLC = test system: A549/ATCC NSCLC
786-0 renal = test system: 786-0 renal
COLO 205 colon = test system: COLO 205 colon

Row | SMILES | growth (NCI-H23 lung) | growth (NCI-H226 lung) | growth (NCI-H322M lung) | growth (HOP-62 NSCLC) | growth (NCI-H460 lung) | growth (HOP-92 NSCLC) | growth (NCI-H522 lung) | growth (A549/ATCC NSCLC) | growth (786-0 renal) | growth (COLO 205 colon)
1 | COc1ccc(NC(=O)Nc2ccccc2CNc2nc(Nc3ccc(OCCN4CCCC4)cc3)ncc2Cl)cc1 | 43.1% (inactive) | 76.1% (inactive) | 36.5% (inactive) | 6.02% (active) | -70.9% (active) | 4.83% (active) | -3.26% (active) | 18.4% (inactive) | -84% (active) | 1.65% (active)
2 | COc1ccc(-c2cc(=O)c3c(O)cc(O)cc3o2)cc1 | 96.3% (inactive) and 100% (inactive) | 106% (inactive) | 109% (inactive) and 103% (inactive) | 113% (inactive) and 114% (inactive) | 104% (inactive) and 97.2% (inactive) | 95.4% (inactive) and 75% (inactive) | 83.2% (inactive) and 77.9% (inactive) | 97.1% (inactive) and 94.8% (inactive) | 107% (inactive) | 101% (inactive)
3 | O=[N+]([O-])c1ccc(S(=O)Cc2ccccc2)c([N+](=O)[O-])c1 (stereo not given) | 71.8% (inactive) and 82.7% (inactive) | 24.9% (inactive) | 99.5% (inactive) | 109% (inactive) and 47.2% (inactive) | 99.8% (inactive) and 103% (inactive) | 56.6% (inactive) and 7.51% (active) | -98.3% (active) and -79% (active) | 83.2% (inactive) and 40.6% (inactive) | 84.2% (inactive) and 51.2% (inactive) | -98.2% (active) and -92.3% (active)
4 | CN(Cc1ccccc1)c1nc(Cl)c(C2CC(c3ccc(F)cc3)=NN2C=O)s1 (stereo not given) | 84.2% (inactive) | 95.9% (inactive) | 93.1% (inactive) | 107% (inactive) | 96.9% (inactive) | 89.5% (inactive) | 83.3% (inactive) | 94.6% (inactive) | 93.9% (inactive) | 99.7% (inactive)
5 | Nn1c(-c2ccc(Cl)cc2)nc2c(-c3ccc(Cl)cc3)nc3ccc(Cl)cc3c2c1=O | 56.3% (inactive) | 1.77% (active) | 35.3% (inactive) | -78.2% (active) | -63.2% (active) | 27.4% (inactive) | 48.9% (inactive) | -61.2% (active) | -65.3% (active) | 22.3% (inactive)
6 | Nc1n[nH]c2cccc(C#Cc3cccc(C(=O)Nc4ccc(CN5CCOCC5)c(C(F)(F)F)c4)c3)c12 | 33.6% (inactive) | 36.5% (inactive) | 72.2% (inactive) | 52.1% (inactive) | 44.5% (inactive) | 35.5% (inactive) | 41.9% (inactive) | 43.4% (inactive) | 8.57% (active) | 13.1% (inactive)
7 | C[N+]1=C(/C=C\C=C\c2ccccc2)C(C)(C)c2ccccc21 | 18.7% (inactive) | 63.8% (inactive) | 81.2% (inactive) | 52% (inactive) | 43.4% (inactive) | -7.51% (active) | -3.08% (active) | 28% (inactive) | 33.6% (inactive) | -43.4% (active)
8 | O=C1/C(=C/c2cn(-c3ccccc3)nc2-c2ccccc2)SC(=S)N1c1ccc(Cl)cc1 | 87.5% (inactive) | 71.2% (inactive) | 64.8% (inactive) | 52.7% (inactive) | 47.5% (inactive) | 43.3% (inactive) | 83.7% (inactive) | 68.8% (inactive) | 85.5% (inactive) | 111% (inactive)
9 | COc1cc(-c2nn(-c3cccc(NC(=O)CCN4CCN(C)CC4)c3)cc2-c2ccncc2)ccc1Cl | 42.5% (inactive) | 67.7% (inactive) | 37.5% (inactive) | 24.6% (inactive) | 14.9% (inactive) | 22.7% (inactive) | -6.1% (active) | 30.7% (inactive) | 12.2% (inactive) | -31.6% (active)
10 | Nc1ccc(-c2ccc(N)c(Br)c2)cc1Br | 53.9% (inactive) | 56.9% (inactive) | 77.3% (inactive) | 55.4% (inactive) | 44.3% (inactive) | 41.8% (inactive) | 57% (inactive) | 42.2% (inactive) | 52.9% (inactive) | 82.6% (inactive)
11 | Nc1ccc(-c2nc3ccc4[nH]ncc4c3c3c2CCCC3)cc1F | 19.7% (inactive) | 42.2% (inactive) | 41.3% (inactive) | 23.1% (inactive) | 24.8% (inactive) | 55.4% (inactive) | 22.5% (inactive) | 11.7% (inactive) | 37% (inactive) | 12.4% (inactive)
12 | Cc1nc2cccc(NCCCCC(=O)NO)c2c(=O)n1-c1ccccc1 | 69.3% (inactive) | 83.9% (inactive) | 66.1% (inactive) | 50.3% (inactive) | 76.5% (inactive) | 43.3% (inactive) | 43.5% (inactive) | 78.8% (inactive) | 69.7% (inactive) | 62.4% (inactive)
13 | N#C/C(=C\c1ccccc1Cl)c1cc2ccccc2[nH]1 | 82.8% (inactive) | 75.2% (inactive) | 89.5% (inactive) | 65.3% (inactive) | 90.5% (inactive) | 37.3% (inactive) | 82.5% (inactive) | 90.5% (inactive) | 99.6% (inactive) | 105% (inactive)
14 | O=C(Nc1ccc2ccccc2c1)c1cc2ccccc2cc1O | 81.5% (inactive) | 91.6% (inactive) | 75.7% (inactive) | 98.8% (inactive) | 85.4% (inactive) | 63.7% (inactive) | 62.6% (inactive) | 84.6% (inactive) | 85.6% (inactive) | 110% (inactive)
15 | CC(=O)c1c(C)nc(SCC(=O)Nc2ccc(Cl)cc2)n1-c1ccc(Cl)cc1 | 96.5% (inactive) | 96% (inactive) | 94.9% (inactive) | 99% (inactive) | 86.7% (inactive) | 110% (inactive) | 72.3% (inactive) | 86.7% (inactive) | 102% (inactive) | 109% (inactive)
16 | Cc1n(Cc2ccc3ccccc3c2)c(Cl)c(Cl)[n+]1Cc1ccc2ccccc2c1 | 25.6% (inactive) | 47.1% (inactive) | 76.2% (inactive) | 59.6% (inactive) | 33.5% (inactive) | -11.3% (active) | 16.9% (inactive) | 81.4% (inactive) | 50.2% (inactive) | -46.6% (active)
17 | Fc1ccc(NC(c2ccc(F)cc2)C2CCN(CCCCc3ccccc3)CC2)cc1 (stereo not given) | 43.7% (inactive) | 74.4% (inactive) | 60.9% (inactive) | 71.4% (inactive) | 1.45% (active) | 29.1% (inactive) | 53.6% (inactive) | 52.3% (inactive) | 35.8% (inactive) | -56.5% (active)
18 | COc1ccccc1/C=C/C(=O)/C=C/c1ccccc1OC | -26% (active) and 24.7% (inactive) | -30.6% (active) | 30.6% (inactive) and 38.9% (inactive) | -22.7% (active) and -19.7% (active) | 2.27% (active) and -3.65% (active) | -10.9% (active) and 33.9% (inactive) | -84.5% (active) and -58.5% (active) | -13.8% (active) and -7.39% (active) | -56.9% (active) and -47.8% (active) | -73.7% (active) and -57.9% (active)
19 | O=C(c1ccc(Nc2nccc(NCCCNc3ccnc4cc(Cl)ccc34)n2)cc1)N1CCCCC1 | 32.4% (inactive) | 84.9% (inactive) | 57.6% (inactive) | 57.5% (inactive) | 11.3% (inactive) | 64.3% (inactive) | 38.2% (inactive) | 19.1% (inactive) | 32.9% (inactive) | 27.2% (inactive)
20 | CN(C)CCN1C(=O)c2c(c3c4ccccc4n4c3c3c2c2ccccc2n3C2CC(O)C(O)C4(C)O2)C1=O (stereo not given) | 23.1% (inactive) | 18.6% (inactive) | 34.8% (inactive) | 14.2% (inactive) | 2.33% (active) | 75.9% (inactive) | -5.02% (active) | 5.47% (active) | 29.3% (inactive) | 18.9% (inactive)
21 | N=c1ccccn1CCO | 101% (inactive) | 107% (inactive) | 96.7% (inactive) | 110% (inactive) | 114% (inactive) | 96.5% (inactive) | 114% (inactive) | 99.3% (inactive) | 102% (inactive) | 110% (inactive)
22 | CCCCCCCCCCCCCCCCCCOc1cccc(CC(=O)OCC[N+](CC)(CC)CC)c1 | 35.7% (inactive) | 59.6% (inactive) | 77.7% (inactive) | 69.1% (inactive) | 67% (inactive) | 52.3% (inactive) | 38.5% (inactive) | 60% (inactive) | 58.5% (inactive) | 47% (inactive)
23 | Cc1nc2sc(C(=O)Nc3cccc4ncccc34)c(N)c2cc1C(C)O (stereo not given) | 80.4% (inactive) | 85.1% (inactive) | 79.7% (inactive) | 68.1% (inactive) | 80.9% (inactive) | 70.5% (inactive) | 34.7% (inactive) | 81.3% (inactive) | 86.2% (inactive) | 107% (inactive)
